The values that follow come from PubChem BioAssay AID652154 (Broad Institute, 2013).

Out of some 360,000 compounds screened, about 4,200 (1.2%) were called active.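 The calls were made as follows: active = mean replicate inhibition at least 60% with every replicate also reaching 60%; inconclusive = only one of the two criteria is met; inactive = mean below 60% and not all replicates reaching 60%.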 The list comes from a sample in which actives are over-represented; it also holds similar structures and randomly drawn compounds.

A short description of the experiment: inhibitors of PAX8-driven TPO luciferase reporter, primary screen, RMG-I cells, single concentration (AID 652154).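 Also: luciferase light reporting Pax8 driven TPO promoter activity; plate controls were median of neutral control wells for no effect and mitoxantrone controls for full effect.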 The conditions noted are these: SteadyGlo, 24 h, at 12.6 µM, hits give high values. Background: Reporter assays use an easily measured gene product as a stand-in for the process of interest.
Turning to `O=C(CCc1ccc(O)cc1)NN=Cc1cc(Br)ccc1O`, the inhibition (as a rule, the change of the read-out against control, counted positive when it falls) is 5.02% (inactive). Next, `Cc1ccc(S(=O)(=O)Nc2ccc3c(c2)C(=O)N([C@H](C)CO)C[C@@H](C)[C@H](CN(C)Cc2ccccc2)OCCCC[C@H](C)O3)cc1`: 45.2% (inactive). To `COc1cccc(C(=O)Nc2nc3ccc(S(C)(=O)=O)cc3s2)c1` belongs 80.8% (active). As for `COc1ccc(NC(=O)Nc2ccc3c(c2)C(=O)N([C@H](C)CO)C[C@H](C)[C@@H](CN(C)C(=O)NC2CCCCC2)OCCCC[C@@H](C)O3)cc1`, the inhibition is 19.9% (inactive). On to `C[C@@H]1CCCCO[C@@H](CN(C)Cc2ccc(C(=O)O)cc2)[C@H](C)CN([C@H](C)CO)C(=O)c2cc(NS(=O)(=O)c3cccs3)ccc2O1`, for which the inhibition was 0.438% (inactive). Next, `COc1ccc(NC(=O)Nc2ccc3c(c2)C(=O)N([C@@H](C)CO)C[C@H](C)[C@H](CN(C)Cc2ccc(C(F)(F)F)cc2)OCCCC[C@H](C)O3)cc1`: 71.6% (active); `O=C(c1ccncc1)N1C[C@@H]2[C@H](c3ccccc31)[C@H](CO)N2C(=O)c1ccncc1`: -12.9% (inactive); `CN1c2ccc(Br)cc2[C@H]2[C@H](CCN2S(=O)(=O)c2ccccc2)[C@@H]1CO`: 0.611% (inactive).

Regarding `C[C@H](NC(=O)C[C@H]1C=C[C@H](NS(=O)(=O)c2cccc(F)c2)[C@@H](CO)O1)c1ccccc1`, the inhibition is -17.2% (inactive). For `CC(C)NC(=O)N(C)C[C@@H]1Oc2ccc(N(C)C)cc2CC(=O)N([C@H](C)CO)C[C@@H]1C`, the inhibition was -4.65% (inactive). Next, `Cc1ccc2nc(-c3ccc(Br)cc3)cn2c1`: 92.9% (active).

Consider `C[C@H](CO)N1C[C@H](C)[C@@H](CN(C)C(=O)NC2CCCCC2)Oc2c(NC(=O)Nc3ccc(F)cc3)cccc2C1=O`, for which the inhibition is -8.27% (inactive). To `Cc1ccc(NC(=O)Cn2nnc(C(=O)NCc3ccco3)c2N)c(C)c1` belongs 8.75% (inactive). Consider `CC(C)NC(=O)N(C)C[C@H]1OCCCC[C@H](C)Oc2ccc(NC(=O)Nc3ccc(C(F)(F)F)cc3)cc2C(=O)N([C@H](C)CO)C[C@@H]1C`, for which the inhibition was 93.7% (active).

For the compound `CC(=O)N1[C@@H](CO)[C@@H]2c3ccccc3N(S(=O)(=O)c3ccccc3)C[C@@H]21`, the inhibition is 7.26% (inactive). Turning to `Cc1onc(NC(=O)c2ccc([N+](=O)[O-])o2)c1Br`, the inhibition is 12.3% (inactive).

Regarding `COc1cccc(S(=O)(=O)N[C@@H]2CC[C@H](CCNC(=O)Cc3ccncc3)O[C@@H]2CO)c1`, the inhibition was -23.7% (inactive). Next, `COCCNC(=O)C[C@H]1CC[C@H](NS(=O)(=O)c2ccc(C)cc2)[C@@H](CO)O1`: -3.36% (inactive); `COC(=O)[C@@]1(Cc2ccc(OC)cc2)[C@H]2c3cc(C(=O)N4CCCC4)n(Cc4ccc(OC(F)(F)F)cc4)c3C[C@H]2CN1C(=O)c1ccccc1`: 77% (active); `CCCN1C[C@@H](C)[C@@H](OC)CN(C)C(=O)c2ccc(NC(=O)c3ccc(F)cc3)cc2OC[C@@H]1C`: -1.32% (inactive). As for `CCS(=O)(=O)Nc1ccc2c(c1)C(=O)N(C)[C@@H]1CC[C@@H](CC(=O)N3CCCCC3)O[C@H]1CO2`, the inhibition is -5.14% (inactive). Next, `CC(C)C#Cc1ccc([C@H]2[C@@H](CO)N3CCCCN(C(=O)Nc4ccccc4)C[C@H]23)cc1`: 7.15% (inactive); `O=C1OCC2=C1C(c1ccc(Cl)cc1)c1cc3c(cc1O2)OCO3` (stereo not drawn): 11% (inactive); `COc1cc2c(cc1OC)CN(C(=O)c1ccc(S(=O)(=O)N3CCCCCC3)cc1)CC2`: 11.3% (inactive). Turning to `COc1ccccc1NC(=O)N1CCCCN2[C@@H](CO)[C@@H](c3ccc(C#Cc4ccccc4)cc3)[C@@H]2C1`, the inhibition was 109% (active). Regarding `CC(C)Cc1nnc(NC(=O)CCNC(=O)c2ccccc2Cl)s1`, the inhibition is -15.6% (inactive). Next, `COC(=O)[C@@]1(Cc2ccc(F)cc2)[C@H]2c3cc(C(=O)N(C)C)n(CCc4c[nH]c5ccc(OC)cc45)c3C[C@H]2CN1C(=O)c1ccccc1`: -3.55% (inactive). Next, `COc1ccc(S(=O)(=O)N2CCCCN3[C@H](C2)[C@H](c2ccc(C4=CCCC4)cc2)[C@@H]3CO)cc1`: 9.85% (inactive); `COc1cccc(S(=O)(=O)N2CCCCN3[C@H](C2)[C@H](c2ccc(C#CC(C)C)cc2)[C@@H]3CO)c1`: 69.8% (active). Next, `C[C@@H]1CN([C@H](C)CO)S(=O)(=O)c2ccc(C#CC3(O)CCCC3)cc2O[C@@H]1CN(C)C(=O)c1cccnc1`: -6.88% (inactive).

In the case of `C[C@@H]1CCCCO[C@@H](CN(C)Cc2ccncc2)[C@@H](C)CN([C@@H](C)CO)C(=O)c2cc(NC(=O)Nc3ccc(F)cc3)ccc2O1`, the inhibition was -6.16% (inactive).

As for `COc1cccc(-c2ccc3n(c2=O)C[C@H]2[C@H](CO)[C@@H](C(=O)N4CCCCC4)N(C)[C@@H]32)c1`, the inhibition was 10.3% (inactive). Next, `O=C(C(=O)N1CCC(CNC(=O)c2cccnc2Cl)CC1)c1cccs1`: -11.9% (inactive); `C[C@H](CO)N1C[C@H](C)[C@@H](CN(C)Cc2ccncc2)Oc2ccc(NS(=O)(=O)c3ccc(Cl)cc3)cc2CC1=O`: 20.9% (inactive). To `COc1ccc(S(=O)(=O)N(C)C[C@H]2Oc3c(NC(=O)C4CCOCC4)cccc3C(=O)N([C@@H](C)CO)C[C@@H]2C)cc1` belongs -8.86% (inactive). Consider `C[C@H](CO)N1C[C@H](C)[C@@H](CN(C)Cc2ccc(C(F)(F)F)cc2)OCc2ccccc2-c2c(n(C)c3ccccc23)C1=O`, for which the inhibition was 24% (inactive). `O=C(Nc1cc(F)ccc1F)N[C@H]1CC[C@@H](CCn2cc(C3CCCC3)nn2)O[C@@H]1CO`: the inhibition is 5.81% (inactive).

Regarding `COc1cc(OC)c(C(=O)Nc2ccccc2-c2ccccc2)cc1OC`, the inhibition was -10.7% (inactive). Next, `CO[C@@H]1CN(C)C(=O)c2cc(NS(C)(=O)=O)ccc2OC[C@H](C)N(C(=O)C2CC2)C[C@@H]1C`: -16.6% (inactive); `CC(C)NC(=O)Nc1ccc2c(c1)C(=O)N([C@H](C)CO)C[C@@H](C)[C@@H](CN(C)C(=O)c1ccncc1)OCCCC[C@H](C)O2`: 1.42% (inactive); `COc1ccc(CNC(=O)CN2C(=O)c3ccccc3S2(=O)=O)cc1`: 75.6% (active).

On to `COc1ccccc1-n1c(SCC(=O)Nc2cccc(C(=O)O)c2)nnc1-c1ccccc1O`, for which the inhibition was 19% (inactive). To `O=C(C[C@@H]1CC[C@H]2[C@@H](COC[C@@H](O)CN2S(=O)(=O)c2cccc(Cl)c2)O1)N1CCCCC1` belongs -3.53% (inactive); to `C[C@H](O)C#Cc1ccc2c(c1)O[C@H](CN(C)Cc1cncnc1)[C@H](C)CN([C@@H](C)CO)S2(=O)=O`, 19.4% (inactive).

Turning to `CCNC(=O)C[C@H]1CC[C@@H]2[C@H](COC[C@H](O)CN2S(=O)(=O)c2ccc(Oc3ccccc3)cc2)O1`, the inhibition is -12.7% (inactive).

Take `COc1ccc2[nH]c(C(=O)Nc3ccccc3Cl)cc2c1`: the inhibition was -22.1% (inactive). Regarding `C[C@H](NC(=O)C[C@H]1CC[C@H]2[C@@H](COC[C@H](O)CN2C(=O)Nc2cc(Cl)cc(Cl)c2)O1)c1ccccc1`, the inhibition was 3.71% (inactive). Next, `CC[n+]1cc(C)ccc1/C=C/c1ccc(N(C)C)cc1`: 86.7% (active); `C[C@@H]1ON(C)[C@H]2C[C@H]3c4cc(N5CCOCC5)ccc4CCN3C[C@@H]12`: -4.88% (inactive). To `O=C(Nc1ccccc1F)N1CC(=O)N2[C@@H](CO)[C@H](c3ccc(C#CC4CCCC4)cc3)[C@@H]2C1` belongs 11.2% (inactive); to `O=C(CC1CC1)N[C@@H]1C[C@@H]2O[C@H](CO)CC[C@@H]2O[C@@H]1CCc1ccc(C#Cc2ccccc2)cc1`, -44% (inactive).

Turning to `COCC(=O)Nc1ccc2c(c1)C(=O)N(C)C[C@@H](OC)[C@@H](C)CN(C(=O)c1ccccc1)[C@@H](C)CO2`, the inhibition was -10.2% (inactive). For the compound `O=C(Nc1cccc([N+](=O)[O-])c1)N1CCc2ccccc2C1`, the inhibition is -115% (inactive). Take `COc1ccc(OC)c(C2C3=C(N=c4s/c(=C\c5cccc(O)c5)c(=O)n42)c2ccccc2CC3)c1` (stereo not drawn): the inhibition was 64.2% (active).

Consider `C[C@H]1CN([C@@H](C)CO)S(=O)(=O)c2ccc(-c3cccc(C#N)c3)cc2O[C@H]1CN(C)C(=O)c1ccccc1`, for which the inhibition was 15.6% (inactive). For `CN1c2ccc(-c3cccc(F)c3)cc2[C@@H]2[C@@H](CCN2C(=O)Nc2ccccc2F)[C@@H]1CO`, the inhibition is 39.3% (inactive). Next, `C[C@H](CO)N1C[C@H](C)[C@H](CN(C)C(=O)Nc2ccc3c(c2)OCO3)Oc2cc(C#Cc3ccncc3)ccc2S1(=O)=O`: 72.2% (active).

In the case of `CC(C)c1cn(CC[C@@H]2CC[C@@H](NC(=O)C3CCC3)[C@@H](CO)O2)nn1`, the inhibition was 2.99% (inactive).

For `COc1ccc(NC(=O)N(C)C[C@H]2OCCCC[C@@H](C)Oc3ccc(NS(=O)(=O)c4ccc(F)cc4)cc3C(=O)N([C@@H](C)CO)C[C@@H]2C)cc1`, the inhibition was 1.37% (inactive). Next, `O=C(NC1=CC(=O)c2ccccc2C1=O)c1ccccc1`: 99.2% (active).

On to `CNC[C@H]1Oc2ccc(NC(=O)Nc3ccc4c(c3)OCO4)cc2CC(=O)N([C@H](C)CO)C[C@H]1C`, for which the inhibition was 2.09% (inactive). With `C[C@H]1CN([C@@H](C)CO)C(=O)c2cccc(NC(=O)c3ccncc3)c2O[C@H]1CN(C)C`, the inhibition is -1.05% (inactive).

As to `O=C(Cc1c[nH]c2ccccc12)N/N=C/c1cccc(F)c1`, the inhibition was 73.6% (active). `CC(=O)c1ccc(S(=O)(=O)N2CCN(C(=O)/C=C/c3ccc4ccccc4n3)CC2)cc1`: the inhibition was 79.4% (active).

On to `CC(=O)c1ccc(S(=O)(=O)N2CCC3(CC2)OCCO3)cc1`, for which the inhibition was -17.6% (inactive).

Turning to `CC(=O)c1ccc(S(=O)(=O)N2CCC(Oc3ccc(-n4cnnn4)cc3)CC2)cc1`, the inhibition is -37.6% (inactive). Turning to `COc1ccc(S(=O)(=O)Nc2ccc3c(c2)C(=O)N([C@H](C)CO)C[C@H](C)[C@H](CN(C)S(=O)(=O)c2ccc(Cl)cc2)O3)cc1`, the inhibition is -6.19% (inactive). Next, `CC(C)C#Cc1ccc2c(c1)O[C@@H](CN(C)Cc1ccncc1)[C@@H](C)CN([C@@H](C)CO)S2(=O)=O`: -12.5% (inactive); `COc1ccc([Si](C)(C)[C@@H]2[C@@H](CCO)O[C@]3(C(=O)N(Cc4cccc(N5CCCCC5=O)c4)c4ccccc43)[C@H]2C)cc1`: 3.33% (inactive). To `COc1ccc([Si](C)(C)[C@@H]2[C@@H](CCO)O[C@]3(C(=O)N(Cc4ccccc4)c4ccc(N5CCC5=O)cc43)[C@H]2C)cc1` belongs 101% (active). For the compound `COc1ccc(-c2ccc([C@@H]3[C@@H](CO)N4C(=O)CN(Cc5ccccc5)C[C@@H]34)cc2)cc1`, the inhibition was -17% (inactive). Next, `O=C(CC1CC1)N1[C@@H]2CN(S(=O)(=O)c3ccccc3F)c3ccccc3[C@@H]2[C@@H]1CO`: -3.48% (inactive); `O=C(C1=C[C@@H](c2ccccc2)C[C@@H](OCCCCO)O1)N1CCN(Cc2ccccc2)CC1`: 2.95% (inactive).
